Bioassay records as filed in PubChem BioAssay.
In the library only some 2.6% were active in any assay of this set; here they are far more common.
CRFBP-R2 agonist: CRF-BP/CRF-R2 complex agonism; HEK293 CRF-R2/CRF-BP, calcium dye fluorescence (FLIPR); percent of saturating CRF peptide response; 350,000 tested, 0.46% active; activation, % at 13.2 µM;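 active = activation of at least 50%, plus an integration ratio under a set limit after plate pattern correction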;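 also: plate controls were neutral control wells without compound for no effect and CRF at EC100 for full effect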
IDE cell inh: inhibits human insulin-degrading enzyme in HEK cells; P14735; 320,000 tested, 0.41% active; inhibition, % at 5.59 µM; AID 434962; FAbetaB cleavage, fluorescence polarization;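 active = percent inhibition above the average of all tested compounds plus 3 SD, set per screening campaign, cut at about 16% in these data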;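 also: IDE supplied by intact live HEK cells; FP after avidin binding of uncleaved biotin substrate so inhibition keeps polarization high; 0% = DMSO wells and 100% = 60 µM reference IDE inhibitor Ii1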
IDE act: activators of human insulin-degrading enzyme in cells. AID 493087. 340,000 tested, 0.073% active. P14735. activation, % at 5.96 µM. HEK cells, FAbeta-B cleavage, fluorescence polarization; 0% vehicle, 100% cell-free pure enzyme wells;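 active = activation above the mean of all tested compounds plus 3 SD, set per screening campaign, cut at about 17% in these data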
Myeloid diff 2: promotes myeloid progenitor differentiation; ER-HoxA9 myeloid progenitors, lysozyme-GFP differentiation, flow cytometry; calls only at 10 µM; 360,000 tested, 1% active; AID 624256;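 active = normalized GFP-positive differentiation at or above the plate's own cutoff, the solvent-only control mean plus 3 SD; inconclusive = no clear call, values can overlap the other calls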;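 also: cells exposed to compound for four days before flow analysis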
TPT1 inh: blocks Candida albicans tRNA 2'-phosphotransferase. recombinant caTPT1, FP RNA substrate dephosphorylation. inhibition, % at 5 µM. AID 1962. 300,000 tested, 0.81% active;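 active = inhibition above the mean of all tested compounds plus 3 SD, set per screening campaign, cut at about 24% in these data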;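 also: plate controls were DMSO alone for no effect and ferristatin control at 100 nM for full effect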
CRFBP-R2 block: blocks CRF-induced signaling of the CRF-BP/CRF-R2 complex. inhibition, % at 11.8 µM. HEK293 CRF-R2/CRF-BP, CRF-induced calcium fluorescence. 350,000 tested, 0.59% active;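 active = inhibition of the ligand-induced calcium signal above about 50% at the single tested concentration, limit read from the data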
* hit, by the source's call; i = inactive; ? = inconclusive; . = no result shown; + = active, no number.

SMILES	CRFBP-R2 agonist	IDE cell inh	IDE act	Myeloid diff 2	TPT1 inh	CRFBP-R2 block
Cc1ccc(S(=O)(=O)N2[C@@H](c3ccc(Br)cc3)C(C(=O)O)=CC[C@H]2c2cccc(C)c2)cc1	-2	4	3	i	.	86*
COc1ccc(N(C(=O)c2ccco2)C(C(=O)NC2CCCC2)c2ccc(N3CCOCC3)cc2)c(OC)c1 (centres undefined)	0	4	5	i	-4	53*
Cc1ccc(S(=O)(=O)NCC(=O)N(CC(=O)NCc2ccco2)Cc2ccccc2)cc1	55*	-3	3	i	-1	-56
CCCCCCCCNS(=O)(=O)CCNCc1ccc(OC)cc1	-1	.	-2	i	.	115*
CCN(CC)S(=O)(=O)c1ccc2c(c1)N(CC(=O)NCc1ccco1)C(=O)CO2	-1	10	2	i	-2	83*
O=C(NCc1ccccc1)N1CCOCC1	-1	6	2	i	3	12
O=C(NC(Cc1ccccc1)C(=O)O)/C(=C/c1ccc([N+](=O)[O-])cc1)NC(=O)c1ccco1 (centres undefined)	-1	2	5	i	10	-2
Cc1ccccc1NC(=S)NC1CCN(Cc2ccccc2)CC1	1	6	0	i	-2	21
CCOC(=O)c1sc2nc3c(SCCC(=O)O)cc(C(=O)c4cc(OC)ccc4O)cn3c(=O)c2c1C	0	.	7	+	.	10
CCCn1nc(-c2ccccc2)c2nc3ccccc3nc21	106*	4	.	.	-7	-43
O=C(Nc1cc(S(=O)(=O)N2CCOCC2)ccc1O)c1ccc(NS(=O)(=O)c2ccc(Cl)s2)cc1	-2	-2	5	i	-3	-2
Cc1cccc(C(=O)NC(=S)NNC(=O)COc2c(C)cccc2C)c1	167*	3	-8	i	1	-90
COCCN(C(=O)CSc1nnc(Nc2ccccc2F)s1)c1c(N)n(Cc2ccccc2)c(=O)[nH]c1=O	-1	-3	2	i	-2	-7
COc1cc(-c2n[nH]c(=S)n2/N=C/c2cccn2C)cc(OC)c1OC	104*	-2	-1	i	0	-18
O=C(NCCS(=O)(=O)N1CCN(c2ccccc2)CC1)C12CC3CC(CC(C3)C1)C2	-2	.	.	i	.	-17
Cc1cc(C)c(NC(=O)C2CCCN2CCO)c(C)c1 (centres undefined)	0	-4	-3	+	-3	-2
COc1ccc(C)cc1S(=O)(=O)N1CCCC(C(=O)N2CCN(c3ccccc3F)CC2)C1 (centres undefined)	-1	12	-5	.	-5	5
Cc1ccc(NC2=Nc3ccccc3CC2)cc1	1	-3	-3	.	0	-20
CC(=O)Nc1cc(C(N)=O)c(Cl)cc1Cl	-1	-14	6	i	4	72*
Cc1c(C(=O)Nc2ccccc2)cn2c(nc3ccccc32)c1C#N	0	5	3	i	3	2
COc1ccc(CNC(=S)Nc2cccc(C)c2C)cc1	-1	-1	2	i	1	52*
CCOc1ccc(NC(=S)N(CCc2c(C)[nH]c3ccc(C)cc23)Cc2ccncc2)cc1	-2	0	8	+	1	-4
Cc1cc(N=NC(=O)c2ccccc2O)c2ccccc2c1O	26	-4	-2	i	0	51*
CCCCn1c2ccc(F)cc2c2nnc(NN)nc21	0	-2	8	i	-5	2
O=C(O)c1cc(-n2[nH]c(=O)c3ccccc3c2=O)ccc1Cl	0	1	1	i	-4	-4
SMILES	CRFBP-R2 agonist	IDE cell inh	IDE act	Myeloid diff 2	TPT1 inh	CRFBP-R2 block
Cc1cccc(C(=O)NC(=S)NNC(=O)c2ccccc2Cl)c1	152*	3	-12	i	2	-2
O=C(CNS(=O)(=O)c1ccc([N+](=O)[O-])cc1)N/N=C\c1ccc(O)cc1	65*	-1	7	i	-1	-26
COc1ccccc1-c1nnc(SCC(=O)c2c(N)n(C3CC3)c(=O)[nH]c2=O)o1	0	0	4	i	.	-3
CSc1nnc(C)c(=O)n1COC(=O)c1ccc(S(=O)(=O)N(C)C)cc1	-2	-13	8	i	2	-6
COc1ccc(O)c(CN2CCCC(N3CCN(c4ccc(F)cc4)CC3)C2)c1 (centres undefined)	0	0	-2	i	-2	-6
O=C(Nc1nnc(Cc2c[nH]c3ccccc23)s1)c1ccc(Cl)cc1Cl	2	1	0	+	20	-33
CCCCCCc1cc2cc(S(=O)(=O)c3ccc(Cl)cc3)c(=O)oc2cc1O	44	9	-2	i	11	-7
CCOc1cccc(C(=O)Nc2ccc3c(c2)OCCO3)c1	-3	-2	6	i	3	6
CC1(C)CC(=O)C=C(Nc2ccc(O)c(C(=O)O)c2)C1	-2	-4	5	i	-5	3
O=C(/C=C/c1ccc2ccccc2n1)N1CCN(c2ccccc2)CC1	0	-3	6	i	12	75*
COc1ccccc1-c1c(C(F)(F)F)oc2cc(OC(=O)c3ccc([N+](=O)[O-])cc3)ccc2c1=O	5	17*	-13	i	-1	-12
O=S(=O)(NCCc1csc(-c2cccnc2)n1)c1ccc2c(c1)OCCO2	3	5	1	+	-3	3
COc1ccc(C2NCCc3c2[nH]c2ccccc32)cc1COc1ccc(F)cc1 (centres undefined)	14	-2	4	+	-5	-53
COc1ccc(OC)c(NC(=O)c2nc(S(=O)(=O)Cc3ccccc3)ncc2Cl)c1	-1	-5	-5	?	-2	62*
O=c1cc(Cc2ccc([N+](=O)[O-])cc2)[nH]c(=O)[nH]1	1	.	-1	i	.	57*
CCc1ccc(OCCOCC(O)CNC(C)(C)C)cc1 (centres undefined)	58*	0	5	i	4	-15
COCc1cc(=O)n2[nH]c(-c3cccc(Br)c3)cc2n1	-2	-8	3	i	4	17
O=C(Nc1nc2c(s1)CN(Cc1ccccc1)CC2)C1CCC1	8	11	-1	i	10	-15
CCOC(=O)c1c(/N=C/N(C)C)sc(/C=N/Nc2ccccc2)c1-c1ccccc1	4	4	7	i	21	-15
CCCCN1C(=O)C(=O)N(CC(=O)NC2CCCc3ccccc32)C1=O (centres undefined)	0	-1	5	i	-7	2
Cc1cc(C)cc(NC(=O)c2nccnc2C(=O)O)c1	-1	-5	3	i	-5	9
Cc1cc(N)ccc1-n1nc2ccccc2n1	-1	3	-1	+	-2	15
O=C(NCCN1CCOCC1)/C(=C/c1ccc(Cl)cc1)NC(=O)c1ccccc1	0	4	0	i	-1	2
